# Values without a mark were called inactive.
# Test system: Meloidogyne hapla J2
# Assay: proportion of mobile M. hapla J2 relative to DMSO control (fraction of DMSO control); higher = more viable, less nematicidal, active = 0.7 or less
# Conditions: 60 µM; 5 days; temperature: 20 °C
# Method: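 DODA library (846 commercial 1,3,4- and 1,2,4-oxadiazole compounds plus commercial nematicide controls) screened at a single dose of 60 µM (0.6% DMSO) in 96-well plates, two biological replicates. Read-outs: C. elegans N2 L1 survival/reproduction score at day 6, 20 °C (0: 0-10 worms, 1: 11-20, 2: 21-50, 3: >50, 4: overgrown/starved). C. elegans daf-2 dauer, D. dipsaci and M. hapla J2 mobility at day 5, 20 °C, and P. penetrans mobility at day 5, 20 °C, each relative to DMSO controls. M. hapla egg hatching at day 12, 25 °C, relative to the mean of 8 DMSO wells on the same plate.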
row,Structure (SMILES),proportion of mobile M. hapla J2
1,COc1ccc(-c2noc(COc3ccccc3Cl)n2)cc1,1.04
2,Cc1ccc(C)c(OCc2nc(-c3ccccc3Cl)no2)c1,0.854
3,O=C(CSc1nnc(-c2ccccc2)o1)Nc1cccc(Cl)c1,1
4,COc1ccc(-c2noc(COc3ccc(C)cc3C)n2)cc1,0.93
5,Cc1ccc(-c2noc(COc3cc(C)ccc3C)n2)cc1,0.994
6,Cc1cccc(OC(C)c2nc(-c3ccncc3)no2)c1 (stereo not given),0.988
7,Cc1ccc(NC(=O)CSc2nnc(-c3ccccc3)o2)cc1C,0.983
8,Cc1ncc2c(c1-c1noc(-c3ccccc3)n1)CCC2,0.921
9,Cc1csc(NC(=O)CSc2nnc(-c3cccc(Cl)c3)o2)n1,1.05
10,COc1cccc(-c2noc(COc3ccc(Cl)cc3)n2)c1,0.993
11,O=C(Nc1ccc(-c2noc(-c3ccc(Cl)cc3)n2)cc1)c1ccco1,1.04
12,Clc1cccc(-c2nc(-c3ccncc3)no2)c1,0.634 (active)
13,Fc1cccc(-c2nc(-c3ccccc3)no2)c1,0.867
14,COc1ccc(C(=O)Nc2ccc(-c3nnc(SCc4ccccc4)o3)cc2)cc1,1.07
15,CCOc1cc(-c2nc(-c3ccccc3OC)no2)cc(OCC)c1OCC,0.978
16,Cc1ccc(OC(C)c2nc(-c3ccncc3)no2)cc1C (stereo not given),0.995
17,c1ccc(OCc2nc(-c3cccs3)no2)cc1,0.652 (active)
18,Cn1c(SCc2ccc(Cl)cc2)nnc1-c1ccco1,1.05
19,CCOc1ccccc1-c1nnc(SCc2ccc(C(=O)OC)o2)o1,0.904
20,CC(Sc1nnc(-c2ccc(C(C)(C)C)cc2)o1)C(=O)Nc1nccs1 (stereo not given),0.845

row,Structure (SMILES),proportion of mobile M. hapla J2
1,c1coc(-c2nnc(-c3ccco3)o2)c1,1.03
2,Cc1cc(C)c(C)c(OCc2nc(-c3cccnc3)no2)c1,0.58 (active)
3,COc1ccccc1NC(=O)CSc1nnc(-c2cccc3ccccc23)o1,0.811
4,CCOc1cc(-c2nc(-c3ccccc3C)no2)cc(OCC)c1OCC,0.821
5,COc1ccccc1-c1nnc(SCc2ccc(F)cc2)o1,0.329 (active)
6,N#Cc1ccc(CSc2nnc(-c3ccco3)o2)cc1,0.607 (active)
7,COc1ccc(NC(=O)c2ccccc2-c2nc(-c3ccccc3C)no2)cc1,0.81
8,CCCCSc1nnc(-c2ccc(Br)cc2)o1,1
9,COc1nc2ccc(C)cc2cc1-c1noc(-c2ccncc2)n1,0.849
10,CCc1ccc(C(=O)Nc2ccccc2-c2nc(-c3cccnc3)no2)cc1,1.03
11,CN(C(=O)CSc1nnc(-c2ccccc2)o1)c1ccccc1,1.02
12,COc1ccccc1-c1nc(-c2ccccc2Cl)no1,0.899
13,CCOc1ccccc1-c1nc(-c2ccc(NC(=O)c3ccncc3)cc2)no1,0.977
14,Cc1ccc(-c2noc(-c3ccc(Cl)cc3)n2)cc1,1.03
15,CC(=O)c1c(C)cc(C)c(CSc2nnc(-c3ccco3)o2)c1C,0.906
16,O=C(CSc1nnc(-c2ccccc2)o1)OCc1ccccc1,0.999
17,Clc1ccc(OCc2ccccc2)c(-c2nc(-c3cccnc3)no2)c1,1.01
18,Clc1ccccc1-c1nc(-c2ccc3c(c2)OCO3)no1,0.983
19,COc1ccc(-c2noc(CSc3ccc(C)cc3)n2)cc1,1.03
20,O=C(c1ccccc1-c1nc(-c2ccccc2)no1)N1CCCCC1,1.06

# Reference: the supplement of paper PMC11219838
